Source: PubChem BioAssay
DPM-DC inhibit = S. pneumoniae DPM-DC inhibitors, primary screen, biochemical, PK/LDH-coupled NADH fluorescence; hit rate 0.49% among 65,000; purified DPM-DC; diphosphomevalonate decarboxylase (Streptococcus pneumoniae D39); AID 556, 2006; calls only at 10 µM;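 active means the 320 compounds with the highest percent inhibition in the single-dose primary screen, excluding strongly autofluorescent ones, cut at about 32% in these data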;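 further: kinetic rate of NADH fluorescence loss reporting ADP formed by the decarboxylase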
Spn PMK inh = S. pneumoniae PMK inhibitors, primary screen, biochemical, mevalonate pathway, pilot trial included | phosphomevalonate kinase (Streptococcus pneumoniae D39) | purified PMK, PK/LDH-coupled NADH absorbance 340 nm | inhibition, % at 10 µM | hit rate 0.49% among 65,000 | AID 539, 2006;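 active means top-ranked compounds by inhibition in the single 10 µM screen, taking a fixed number of the strongest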;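 further: 0% = full reaction with DMSO carrier and 100% = background rate without enzyme reaction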
Abs 340nm = compound light absorbance at 340 nm, profiling panel, artefact control, biochemical, MLSMR library, data from PS, PMK, MK assays; compound absorbance at 340 nm, fold over control; fold change at 10 µM; 65,000 tested, under 10 active; AID 708, 2007;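 active means at 10 µM dose, initial 340 nm absorbance at least 2 fold that of control wells; inactive means change under 2 fold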;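 further: initial absorbance extrapolated from kinetic A340 decline of NADH oxidation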
NADH enzymes = inhibitors of PK/LDH coupling enzymes, profiling panel, artefact control, biochemical, MLSMR library. hit rate 0.02% among 65,000. IC50, µM (doses to about 10 µM), without a hit: at the highest dose inhibition. AID 774, 2007. coupled PK/LDH NADH assays, four targets;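 active means single-dose screening hits from any of four coupled enzyme assays that gave an IC50 when retested across doses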;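 further: the DPM-DC format reads NADH fluorescence rather than 340 nm absorbance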
Spn MK inh = S. pneumoniae MK inhibitors, primary screen, biochemical, PK/LDH-coupled NADH absorbance. mevalonate kinase [Streptococcus pneumoniae D39]. purified MK, PK/LDH-coupled NADH absorbance 340 nm. inhibition, % at 10 µM. hit rate 0.48% among 65,000. AID 555, 2006;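 active means ranked among the strongest by inhibition in the single 10 µM screen, a fixed top-ranked set picked for dose follow-up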
Fluor 339 460 = intrinsic fluorescence of library compounds, ex339/em460 – biochemical, MLSMR library, data from DPM-DC assay, artefact control, profiling panel; fluorescence fold increase at 10 µM; compound autofluorescence, ex339/em460 nm, NADH buffer; stronger effect = higher value; 1 = no-compound wells, NADH background; hit rate 5.5% among 65,000;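 active means at 10 µM, mean starting fluorescence two-fold or more over control wells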;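 further: signal is the first read of a kinetic run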
An asterisk follows results filed as active; i = inactive; nt = no result shown. Only some compounds are listed: those with a hit (about 6.8% of all), similar ones and a draw of the others.

SMILES	DPM-DC inhibit	Spn PMK inh	Abs 340nm	NADH enzymes	Spn MK inh	Fluor 339 460
COc1cc2[nH]c(=O)n(CCC(=O)NC3CCCC3)c(=O)c2cc1OC	i	14.0	1.05	5.0%	0.0	2.02*
Cc1ccc(OCC(=O)N2CCC(N3CCCCCC3)CC2)cc1	i	0.0	1.03	15.0%	41.0*	1.05
COc1cccc(CNC(=O)C2CCN(S(=O)(=O)N3CC(C)CC(C)C3)CC2)c1 (centres undefined)	i	24.0	1	8.0%	0.0	1.02
Cc1ccc2nc(-c3ccc4c(c3)OCCO4)cc(C(=O)O)c2c1	i	0.0	1.03	2.0%	0.0	1.2
Cc1nnc(NCc2ccco2)c2ccccc12	i	14.0	1.02	5.0%	2.0	1.06
CCOc1cc2[nH]c(=O)n(CCCCC(=O)NCc3ccco3)c(=O)c2cc1OCC	i	5.0	0.99	7.0%	5.0	1.81
CCOCc1cc(C)[nH]c(=O)c1C#N	nt	4.0	1.08	4.0%	4.0	4.46*
Cc1cc(C)n2nc3nc(N4CCCC4)nc(-c4ccccc4)c3c2n1	i	16.0	1.09	9.0%	0.0	3.16*
CCN(CC)C(=O)c1cc2c(=O)n3cccc(C)c3nc2n1C	nt	9.0	1.12	10.0%	11.0	4.98*
CCOC(=O)C1CCN(S(=O)(=O)C(F)(F)c2nc3ccccc3s2)CC1	i	0.0	1.05	6.0%	8.0	0.84
Cc1cccc(-c2nc(C#N)c(N3CCCCCC3)o2)c1	nt	6.0	1.12	7.0%	8.0	3.79*
COc1ccc2[nH]cc(C(=O)CN3CCCC(C)C3)c2c1 (centres undefined)	i	25.0*	1.08	10.0%	4.0	1.15
O=C(O)c1ccccc1NCN1C(=O)C2CC=C(Cl)CC2C1=O (centres undefined)	i	12.0	1.02	9.0%	0.0	2.6*
Cc1cc(C)n(-c2nc(NCCCO)c3c4c(sc3n2)CCCC4)n1	i	7.0	1.06	8.0%	0.0	2.62*
Clc1ccccc1-c1nn2c(Cn3cnc4ccccc43)nnc2s1	i	5.0	1	5.0%	10.0	1.08
O=C(O)c1ccc(CS(=O)(=O)c2cccc(C(F)(F)F)c2)o1	i	17.0	0.98	6.0%	0.0	1.02
Cc1cc(C)c(C#N)c(SCC(=O)N2CCCCC2)n1	i	0.0	1.06	1.0%	0.0	1.12
CCOC(=O)c1c(-c2cccs2)csc1NC(=O)c1ccncc1	nt	5.0	1.01	6.0%	6.0	2.17*
Cc1ccc2[nH]c(=O)c(CN(Cc3cccs3)Cc3nnnn3Cc3ccccc3)cc2c1	i	11.0	1	6.0%	8.0	1.18
Cc1cc(C)c(C#N)c(N2CCCC2)n1	nt	4.0	1.09	10.0%	15.0	3.62*
COC(=O)Nc1nnc(CCc2ccccc2)s1	i	10.0	0.99	4.0%	6.0	1.03
c1nc(N2CCOCC2)c2sc3nc(N4CCOCC4)c4c(c3c2n1)CCCC4	i	13.0	1.03	7.0%	6.0	1.23
CCOC(=O)c1[nH]c2ccc(OCC)cc2c1NC(=O)CN1CCCC(C)C1 (centres undefined)	nt	6.0	1.06	5.0%	3.0	3.89*
CCOc1ccc(-c2nc(-c3ccccc3)no2)cc1OCC	i	5.0	1.03	3.0%	4.0	1.13
O=C(C1CCCN(Cc2cccnc2)C1)N1CCCCC1 (centres undefined)	i	5.0	1.03	17.0%	45.0*	1.13
SMILES	DPM-DC inhibit	Spn PMK inh	Abs 340nm	NADH enzymes	Spn MK inh	Fluor 339 460
N#Cc1nc(COc2ccccc2Cl)oc1NCc1ccc(F)cc1	i	3.0	1.03	2.0%	3.0	1.31
N#CC1=C(O)C(c2ccccc2)n2c1nc(=O)c1ccccc12 (centres undefined)	nt	0.0	1.07	2.0%	3.0	4.96*
O=C(Nc1ccc2c(c1)oc1ccccc12)c1ccc2c(c1)OCO2	i	9.0	1.08	13.0%	11.0	1.91
CC(=O)C(Sc1nc(-c2ccco2)nc2c1c(=O)n(C)c(=O)n2C)C(=O)N(C)C (centres undefined)	i	14.0	1.11	9.0%	3.0	2.2*
c1ccc2c(c1)NC1(CCCC1)n1c-2nc2ccccc21	nt	10.0	1.05	5.0%	0.0	4.95*
O=C1CSC(c2ccccn2)N1Cc1cn2ccccc2n1 (centres undefined)	i	12.0	1.02	4.0%	0.0	1.17
COCCCn1c(=N)c(C(N)=S)cc2c(=O)n3cccc(C)c3nc21	i	19.0	0.99	9.0%	2.0	1.89
CCn1c(=O)c(C(=O)Nn2c(C)nc3ccccc3c2=O)c(O)c2ccccc21	i	5.0	1.01	7.0%	8.0	1.01
Cc1c(CN(C)CCc2ccccc2)c(=O)n(-c2ccccc2)n1C	i	0.0	1.04	11.0%	34.0	1.07
Nc1cccc(-c2nc3ccc(N)cc3s2)c1	nt	11.0	1.13	11.0%	11.0	3.87*
COc1ccc(N2CC(C)Cn3c2nc2c3c(=O)[nH]c(=O)n2C)cc1 (centres undefined)	i	11.0	1.03	7.0%	10.0	1.11
CCOc1ccc(-c2nnc(-c3cccs3)o2)cc1OCC	nt	14.0	1.1	12.0%	9.0	3.7*
C=COC(=O)CSc1nc(-c2cccs2)ccc1C#N	i	0.0	1.1	3.0%	8.0	2.07*
Cc1ccc(S(=O)(=O)NCCCOC(=O)Nc2ccncc2)cc1	i	9.0	1.06	6.0%	nt	1.1
CC(C)(CNC(=O)c1cc2ccccc2o1)N1CCOCC1	i	16.0	1.01	5.0%	0.0	1.05
Cc1ccc(C)c(-n2nnnc2SCC(=O)NCCC2=CCCCC2)c1	i	7.0	1.01	4.0%	3.0	1.04
COc1cc(C2C(C(=O)N3CCOCC3)=C(C)NC3=C2C(=O)CCC3)ccc1OC(C)=O (centres undefined)	nt	16.0	1.1	10.0%	3.0	3.69*
COc1ccc2[nH]c(=O)c(CN(Cc3ccco3)Cc3nnnn3Cc3ccccc3)cc2c1	i	5.0	1.05	7.0%	9.0	2.26*
O=C(CSc1nc2ccccc2[nH]1)N1CCCCC1	i	6.0	1.01	2.0%	6.0	1.04
Cc1cc(C)c2c(n1)nn1c(N3CCN(Cc4ccccc4)CC3)cc(C)nc21	nt	7.0	1.02	8.0%	8.0	3.86*
O=C(O)c1cc(NCc2c(F)cccc2Cl)ccc1N1CCOCC1	i	4.0	1.01	6.0%	5.0	1.9
